Screens deposited in PubChem BioAssay by Broad Institute.
Most compounds without a hit are left out; they make up all but 3.8% or so of the library.
HSF1 inhib = HSF1 inhibitors in luciferase reporter cells, primary screen, cell-based, NIH3T3, luminescence; NIH3T3-HGL HSE-luciferase, MG132-induced, luminescence 8 h; stronger effect = lower value; activity change, negative = inhibition, % at 7.5 µM (by protocol); 300,000 tested, 0.77% active; AID 2098, 2009;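 active means more than half of replicate wells show activity change below -50%, luminescence cut by over half; inconclusive means some wells, but at most half, below -50%; inactive means no replicate well below -50%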;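 further: luciferase reports HSF-1 transcriptional activity via heat shock element; 0% = median of DMSO wells and -100% = zero luminescence signal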
Wnt act = Wnt/beta-catenin pathway activators, primary screen, cell-based, plate reader, single point; Wnt/beta-catenin reporter cell assay, activator; activation, % at 9.35 µM; 300,000 tested, 1.2% active; AID 743398, 2014; in the data active means activation above about 30%, passing the limit was not always enough; inconclusive means no clear call, values can overlap the other calls;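 further: 0% = neutral control wells and 100% = positive control wells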
HSF-1 act = HSF-1 activators, primary screen, NIH3T3-HGL cells, MG132 stress, luminescence, single point. NIH3T3-HGL HSF-1 luciferase reporter, 8 h; 100% = twice DMSO control signal. activation, % at 9 µM. 300,000 tested, 1.7% active. AID 504408, 2011;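 active means mean replicate activation of at least 50% with a set share of replicates each reaching 50%; inconclusive means only one of those two conditions met; inactive means mean below 50% and too few replicates reaching it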;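 further: 0% = median of the neutral control wells and 100% = twice that signal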
esBAF inh = Bmi1 luciferase reporter increase in mESCs, primary screen, esBAF inhibitor project, mouse ES cells, Bmi1 luciferase knock-in, single point; 24 h; 100% = twice the neutral-well signal; reporter increase, % at 12.5 µM; 350,000 tested, 2% active; in the data active means activation above about 40%; inconclusive means no clear call, values can overlap the other calls;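 further: 0% = median of the plate's neutral control wells and 100% = double that signal; a rise in the Bmi1 reporter signal indicates esBAF inhibition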
MITF act = activators of MITF-driven TRPM1 promoter reporter, primary screen, cell-based, SK-MEL-5, luciferase, single point; SK-MEL-5 TRPM1-promoter luciferase, 24 h; % of positive control, neutral wells = 0; activation, % at 12.5 µM; 300,000 tested, 0.75% active;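 active means mean activation of at least 80% with every replicate also reaching 80%; inconclusive means mean reaches 80% but some replicate falls short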;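 further: 0% = neutral control wells and 100% = parthenolide positive control wells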
Starred values were filed as active, the others as inactive; ? = inconclusive; nt = not tested or not shown.

SMILES | HSF1 inhib | Wnt act | HSF-1 act | esBAF inh | MITF act
O=C(Nc1nnc(SCc2ccc(Cl)cc2)s1)C1CC(=O)N(Cc2ccccc2)C1 (stereo not given) | -2 | 34* | 17 | -14 | 4
Cc1cc(C)n(CCc2nc(-c3ccc(-c4ccccc4)cc3)cs2)n1 | 35 | 20 | 52* | 70* | 44
NC(=O)c1ccccc1N/C=C/C(=O)c1ccc(F)cc1 | 19 | 54* | 41 | 31 | 48
O=C(Nc1nc(-c2ccccc2)cs1)c1cccc([N+](=O)[O-])c1 | 14 | nt | 11 | 61* | 25
CCC(=O)Nc1ccc2c(c1)C(=O)N(C)C[C@@H](OC)[C@H](C)CN(CC1CCCCC1)[C@@H](C)CO2 | nt | nt | nt | 5 | nt
CNC(=S)N(CCc1c(C)[nH]c2ccc(C)cc12)Cc1cc(OC)c(OC)c(OC)c1 | -66* | -3 | -73 | 5 | nt
CCc1nonc1NC(=O)c1oc2cc(C)c(C)cc2c1C | 12 | 25 | 28 | 13 | 86*
COc1cccc(N=CC2=C(O)CCCC2=O)c1 | 8 | 1 | 21 | nt | 9
Cc1c(C(=O)NNC(=O)c2ccccc2O)oc2ccc(Br)cc12 | 6 | 2 | 9 | 31 | -1
Clc1ccccc1-c1nnc(-c2ccc3c(c2)OCO3)o1 | 62 | 17 | 95* | 5 | 75
COc1ccc(S(=O)(=O)N(CCc2ccccc2)CC(=O)N/N=C/c2ccc3c(c2)OCO3)cc1 | 0 | -3 | -3 | nt | 4
CC(C)C#Cc1ccc2c(c1)O[C@H](CN(C)C)[C@@H](C)CN([C@@H](C)CO)S2(=O)=O | nt | nt | nt | -3 | nt
C[C@H](CO)N1C[C@H](C)[C@H](CN(C)Cc2ccc(Oc3ccccc3)cc2)Oc2ccc(NC(=O)Cn3cnnn3)cc2CC1=O | nt | nt | nt | 1 | nt
Cc1cccc(-n2ncc3c(NC(C)C)ncnc32)c1 | 12 | 19 | 36 | 7 | 60
O=C(C[C@@H]1CC[C@H]2[C@@H](COC[C@@H](O)CN2C(=O)c2ccncc2)O1)NCc1ccc(-c2ccccc2)cc1 | nt | nt | nt | 3 | nt
CC(=O)Nc1ccc(NC(=O)c2cccc3ccccc23)cc1 | -1 | 0 | -3 | -4 | 13
COc1cc(N/N=C/c2ccc(N(C)C)cc2)ncn1 | -10 | 0 | 21 | -56 | -21
CC(CC(=O)N1CCN(C(=O)c2ccccc2)CC1)c1ccccc1 (stereo not given) | -3 | -1 | -10 | -6 | nt
O=C(c1cc(COc2ccc(F)cc2Cl)on1)N1CC[C@@H]2CCCC[C@H]2C1 | -3 | 1 | 14 | 4 | 14
COc1ccc(S(=O)(=O)N(C)C[C@@H]2OCCCC[C@@H](C)Oc3ccc(NC(=O)NC4CCCCC4)cc3C(=O)N([C@H](C)CO)C[C@H]2C)cc1 | nt | nt | nt | 5 | nt
C[C@@H]1CN([C@H](C)CO)C(=O)c2cc(-c3cccc(C#N)c3)cnc2O[C@@H]1CN(C)C(=O)C1CCC1 | nt | nt | nt | -3 | nt
CN=C1S/C(=C\c2cc(C)n(-c3ccccc3F)c2C)C(=O)N1C | -82* | nt | -83 | -30 | 16
Cc1ccc(S(=O)(=O)NC(=O)Nc2ccc(C)cn2)cc1 | 25 | 0 | 69* | 29 | -1
O=C(c1ccco1)n1nc(-c2ccc(Cl)cc2)nc1NCc1ccco1 | 8 | -1 | 9 | 39 | nt
CSc1ccc(C2c3[nH]c4ccccc4c3CCN2C(=O)c2ccnn2C)cc1 (stereo not given) | 41 | 42* | ? | nt | 31
SMILES | HSF1 inhib | Wnt act | HSF-1 act | esBAF inh | MITF act
O=C(Nc1ccc(NC(=O)c2ccccc2Cl)nc1)c1ccco1 | 23 | 9 | 22 | 54* | 55
N/C(=N\OC(=O)c1cccc(F)c1)c1cccc([N+](=O)[O-])c1 | 40 | -2 | 47 | 61* | nt
Oc1c(C(c2ccccn2)N2CCC(Cc3ccccc3)CC2)cc(Cl)c2cccnc12 (stereo not given) | -25 | 204* | -30 | nt | nt
O=C(NCC1CCCO1)c1onc(CSc2ccc(Cl)cc2)c1C(=O)O (stereo not given) | -61* | -3 | -70 | -5 | 10
CC(C)c1ccc(N(C(=O)CNC(=O)c2ccco2)C(C(=O)NC2CCCC2)c2ccncc2)cc1 (stereo not given) | 84 | 3 | 168* | 3 | -4
O=C(Nc1ccccc1)C1=C(N2CCOCC2)/C(=C/c2cccnc2)CC1 | 16 | 1 | 18 | 42* | 40
CC(/C=C1\SC(=S)N(CCCC(=O)Nc2ccc(C(=O)O)cc2)C1=O)=C\c1ccccc1 | 11 | nt | 61* | nt | 4
O=C(Nc1ccccc1)Nc1ccc2ccccc2c1 | 1 | 44* | 12 | nt | 92*
CCCNC(=O)C[C@H]1CC[C@H]2[C@H](COc3ccc(NC(=O)NCC)cc3C(=O)N2C)O1 | nt | nt | nt | 2 | nt
CC=Cc1ccc2n(c1=O)C[C@@H]1[C@@H](CO)[C@H](C(=O)NCCC)[C@H]2N1C(=O)Nc1cc(F)ccc1F (mixture of isomers) | nt | nt | nt | 0 | nt
C[C@H]1CN([C@@H](C)CO)C(=O)c2cc(NC(=O)CCN3CCOCC3)ccc2O[C@H]1CN(C)Cc1ccc(C(=O)Nc2ccccc2N)cc1 | nt | nt | nt | -12 | nt
O=C(N[C@@H]1CC[C@@H](CCn2cc(-c3ccccn3)nn2)O[C@H]1CO)c1ccncc1 | nt | nt | nt | 4 | nt
O=C(Nc1nnc(SCc2ccccc2)s1)c1cccs1 | 3 | 8 | 21 | ? | 7
CCCNC(=O)c1noc2c1CCc1ccccc1-2 | 40 | 11 | 46 | ? | ?
O=C(N/C=C/c1ccccc1)c1ccccc1 | 24 | 41* | 38 | nt | 109*
COc1ccc(CNC(=O)C(c2ccncc2)N(C(=O)Cc2cccs2)c2ccc(C)cc2)cc1 (stereo not given) | 23 | nt | 44 | 130* | 1
COc1ccccc1C(=O)Nc1ccc2c(c1)OC[C@H](C)N(C)C[C@@H](C)[C@@H](OC)CN(C)C2=O | nt | nt | nt | -2 | nt
CCS(=O)(=O)Nc1ccc2c(c1)C(=O)N(C)[C@@H]1CC[C@H](CC(=O)NCCOC)O[C@@H]1CO2 | nt | nt | nt | 0 | nt
CO[C@@H]1CN(C)C(=O)c2cc(NC(=O)c3ccc(F)cc3)ccc2OC[C@@H](C)N(C(=O)CN(C)C)C[C@H]1C | nt | nt | nt | 4 | nt
C=CCSc1n[nH]c(-c2ccc(OCCC)cc2)n1 | 38 | 21 | 27 | 74* | 92*
Cc1ccc(C(=O)Nc2ncccc2S(=O)(=O)c2ccccc2)cc1 | 8 | 20 | 28 | 113* | 100*
O=C(Nc1ccccc1)c1ccc(-c2ccccc2Cl)o1 | 20 | 29 | 28 | 53* | 89*
Clc1ccc(CNC2CCN(Cc3ccccc3)CC2)cc1 | 40 | 0 | 81* | -16 | 13
Cn1ccsc1=NC(=O)c1cccc(OC(F)F)c1 | 5 | 22 | 22 | 53* | 69
CCOC(=O)c1cn(-c2c(Cl)cccc2Cl)c2cc(Cl)c([N+](=O)[O-])cc2c1=O | 56 | 1 | 104* | nt | -17
Cc1cc(C)cc(OCC(O)CN2CC(C)OC(C)C2)c1 (stereo not given) | -63* | -2 | -71 | 3 | -9
Fc1cccc(NC(=S)Nc2cccc3ccccc23)c1 | 7 | 4 | 24 | -5 | -14
CC1=NN(C(N)=S)C(=O)C1N=Nc1ccc(F)cc1 (stereo not given) | 31 | 21 | 53* | 68* | 63
COc1ccc(NC(=O)N(C)C[C@@H]2Oc3ncc(C#CCC(C)C)cc3C(=O)N([C@H](C)CO)C[C@H]2C)cc1 | nt | nt | nt | -1 | nt
Cc1ccc(C)c2sc(N3CCN(C(=O)c4ccc([N+](=O)[O-])o4)CC3)nc12 | 12 | -1 | 17 | -6 | -48
